# Screens: PubChem, National Center for Advancing Translational Sciences (NCATS)
# The list is not random: actives were taken first. Their share in the collection is about 1.3%.
# AMA1-RON2 inh: disrupts binding of P. falciparum AMA1 to RON2; AlphaScreen AMA1-biotinylated RON2 peptide binding; Potency, µM (series often up to 58.2 µM), inactives show top-dose activity change, negative = inhibition, usual class: inhibitors; hit rate 0.2% among 360,000;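 also: 0% = vehicle wells and -100% = peptide control; nearly all actives have a fitted effect of over 45% in size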
#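 AMA1 (3D7) with his tag at 25 nM final met compounds first, then biotinylated RON2 peptide at 25 nM; detection used donor plus acceptor beads, 10 µg/mL apiece, read by AlphaScreen after 30 min at room temperature.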
# TbPYK inhibitor: blocks Trypanosoma brucei pyruvate kinase; Q57TT1; TbPYK enzyme, Kinase-Glo Plus ATP luminescence, 45 min; Potency, µM (doses to about 76.8 µM), without a hit: top-dose activity, negative = inhibition, hits mostly inhibitors; hit rate 0.12% among 410,000; AID 624173; also: nearly all actives have a fitted effect of over 50% in size
#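 Luminescent Kinase-Glo Plus end-point after 45 min room-temperature reaction of T. brucei pyruvate kinase started with 130 uM ADP (final). Buffer TEA 50 mM pH 7.2 with KCl, MgCl2, BSA, Tween-20; titration-based qHTS with fitted concentration-effect curves.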
# VACV mCherry inh: inhibitors of vaccinia virus infection (mCherry reporter signal); Vaccinia virus mCherry reporter infection, fluorescence; Potency, µM (highest dose often 36.5 µM), without a hit: at the highest dose activity change, negative = inhibition, hits mostly inhibitors; hit rate 0.63% among 310,000; AID 720579; calls by dose curve; tested in A549 cells; also: nearly all actives have a fitted effect of over 35% in size
# VACV Venus inh: vaccinia inhibition (Venus reporter). Vaccinia virus Venus reporter expression, fluorescence. Potency, µM (titrated, usually from 36.5 µM), inactives show at the highest dose activity change, negative = inhibition, usual class: inhibitors. hit rate 0.46% among 330,000. AID 720580; calls by dose curve; tested in A549 cells; also: nearly all actives have a fitted effect of over 30% in size
# RE007 growth inh: less growth of the S. pombe RE007 Vpr strain. S. pombe RE007 Vpr strain, BacTiter-Glo ATP luminescence, 24 h. Potency, µM (highest dose often 92.2 µM), for the others: at the highest dose activity change, negative = less growth, usual class: inhibitors. hit rate 0.21% among 360,000. AID 651644; active = well fitted falling curve with a large enough effect; inconclusive = small, poorly fitted or top-dose-only effect; inactive = no such curve, though single readings can be large or run the other way; also: nearly all actives have a fitted effect of over 50% in size
#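 Fission yeast RE007 carrying one integrated HIV-1 vpr copy, seeded at OD 0.01 in PMG+AL medium with 23 nL pinned compound. Grown 24 h at 30 degrees; viability read by BacTiter-Glo luminescence after 5 min.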
# LmPK inhibitor: blocks Leishmania mexicana pyruvate kinase activity | purified LmPK, Kinase-Glo ATP luminescence, 1 h | Potency, µM (highest dose often 57.5 µM), for the others: at the top dose activity change, negative = inhibition, actives largely listed as inhibitors | hit rate 0.37% among 290,000
# Target sequence (Q27686 whole entry, looked up): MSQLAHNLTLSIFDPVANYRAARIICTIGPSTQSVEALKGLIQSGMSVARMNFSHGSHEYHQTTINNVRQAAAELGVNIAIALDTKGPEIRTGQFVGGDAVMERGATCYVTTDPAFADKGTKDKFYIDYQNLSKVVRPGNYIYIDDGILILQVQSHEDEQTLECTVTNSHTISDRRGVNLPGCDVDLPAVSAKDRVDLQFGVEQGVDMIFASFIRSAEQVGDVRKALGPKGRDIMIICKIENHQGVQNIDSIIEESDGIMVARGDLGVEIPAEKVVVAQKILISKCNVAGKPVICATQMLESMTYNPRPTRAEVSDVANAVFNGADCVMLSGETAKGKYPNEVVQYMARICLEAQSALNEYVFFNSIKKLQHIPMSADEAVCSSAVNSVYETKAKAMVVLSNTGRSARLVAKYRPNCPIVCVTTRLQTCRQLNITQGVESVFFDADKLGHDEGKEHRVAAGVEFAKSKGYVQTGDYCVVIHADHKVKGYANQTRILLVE
#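 0.1 nM LmPK, 0.5 mM PEP, 0.1 mM ADP; 50 mM imidazole pH 7.2, 7 mM MgCl2, 50 mM KCl; 1 h RT. Kinase-Glo luminescence readout, normalized to no-enzyme (full inhibition) and uninhibited wells.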
# Numbers without * were called inactive; i = inactive; u = inconclusive; x = no result given; [ ] = another dose, or the depositor's remark. Unless noted, calls follow the shape of the dose curve; as a rule, active = well fitted curve in the direction sought with a large enough effect; inconclusive = small, poorly fitted or top-dose-only effect, or another doubt; inactive = no such curve, though single readings can be large; an effect the other way counts as inactive or inconclusive. Unless noted, % is scaled to controls: 0 for no effect and ±100 for the full control effect; potency is read from the fitted curve at half-maximal effect.
SMILES,AMA1-RON2 inh,TbPYK inhibitor,VACV mCherry inh,VACV Venus inh,RE007 growth inh,LmPK inhibitor
CCC1CN(CCNC(=O)c2ccc3c(c2)OCCO3)Cc2cc(OC)ccc2O1 (centres undefined),x,x,-9%,0%,x,x
Nc1nonc1C(=O)NCCN=Cc1ccccc1O,15%,1%,x,-8%,7%,-10%
O=C(NCC1CCC2(CCN(Cc3c[nH]c4ccccc34)CC2)O1)C1CCOCC1 (centres undefined),x,x,2%,-2%,x,x
C[n+]1cn(CC(O)COCc2ccccc2)c2ccccc21 (centres undefined),-1%,-10%,-28%,-20%,-7%,-6%
CC(C)c1ccc(S(=O)(=O)Nc2ccc3oc4c(c3c2)C(=O)CC(C)(C)C4)cc1,x,0%,-11%,-15%,x,x
CCN(CC)CCNC(=O)C(Cl)=C1C(Cl)=C(Cl)C(Cl)=C1Cl,9%,-3%,2µM*,0.79µM*,9%,x
COc1ccc(CN2CCC3(CC2)c2ccccc2[C@@H](NC(=O)c2ccccc2)[C@@H]3O)cc1O,x,x,i,-10%,x,x
COc1ccc(NS(=O)(=O)c2ccc3nc(COc4ccc5ccccc5c4)[nH]c3c2)cc1,10%,7%,u,28µM*,17%,0%
CCC(N)CCc1c[nH]c2ccccc12 (centres undefined),x,-9%[157 µM],x,x,x,x
COc1cccc(/C=N/Nc2ncnc3c2ncn3Cc2ccccc2)c1O,23%,-16%,3.2µM*,u,x,-2%
CC[C@]12c3[nH]c4ccc(Cl)cc4c3CCN1C(=O)[C@@H](CC(=O)NCC13CC4CC(CC(C4)C1)C3)C[C@@H]2C(=O)N1CCN(C(=O)C2CC2)CC1,-5%,-2%,-20%,10µM*,6%,x
COC(=O)[C@@H]1C[C@@H](NC(=O)c2cnsn2)CN1Cc1ccc(Cl)cc1,x,x,-20%,-12%,x,x
CC1(C)CN=c2s/c(=C\c3ccc(Cl)cc3)c(=O)n2C1,60%,-9%,10µM*,u,-30%,1%
CCCc1cc(C(=O)Nc2cccc(Cl)c2)no1,15%,-10%,-15%,0%,u,22µM*
O=C(/C=C/c1ccccc1)/C=C/c1ccccc1,-4%,-3%,u,10µM*,u,-22%
CNC(=O)[C@@H]1C[C@@H](NCc2cccc(Oc3ccccc3)c2)CN1C(C)C,x,x,-14%,-10%,x,x
C#CCN(C[C@@H]1[C@@H](OC(=O)NC2CCCC2)[C@@H](OC(=O)NC2CCCC2)Cn2c(=O)ccc(=O)n21)S(=O)(=O)c1ccc(C)cc1,6%,-7%,u,7.9µM*,4%,x
CC(=O)OC1(C)CC(C)C(=O)C(C(O)CC2CC(=O)NC(=O)C2)C1 (centres undefined),-1%,-3%,u,0.1µM*,u,x
COC(=O)C1=C(C)NC2=C(C(=O)CC(C)(C)C2)C1c1ccccn1 (centres undefined),4%,5%,-10%,-12%,-10%,-10%
S=c1[nH]nc(Cc2cccc3ccccc23)n1-c1ccccc1,-7%,5µM*,-22%,-14%,11%,14µM*
CN(Cc1ccccc1)C(=O)c1ccc(NC(=O)Cc2ccc(NC(=O)C3CCCN(C(=O)C4CCC4)C3)cc2)cc1 (centres undefined),-12%,1%,-16%,-22%,-4%,x
Cc1sc2ncnc(N/N=C/c3ccc(O)cc3)c2c1C,42%,12%,u,-26%,-5%,-1%
CCCOc1ccc(C(=O)NNC(=S)NC(=O)c2ccccc2)cc1,81%,-14%,u,u,x,8%
COc1cc(OC)c(C2CC(=O)N3CN(c4ccccc4)CSC3=C2C#N)cc1OC (centres undefined),17%,8.9µM*,x,x,9%,8%
Fc1ccc(Nc2ccnc(Nc3ccc(F)cc3)n2)cc1,-1%,1%,10µM*,11µM*,-20%,7%
SMILES,AMA1-RON2 inh,TbPYK inhibitor,VACV mCherry inh,VACV Venus inh,RE007 growth inh,LmPK inhibitor
N#CC1=C2SCN(c3ccccc3)CN2C(=O)CC1c1c(Cl)cccc1Cl (centres undefined),8%,2.5µM*,-11%,-11%,-4%,-12%
Cc1cnc(SCC2CCCO2)nc1C1CCCN(Cc2cc3c(cc2Cl)OCO3)C1 (centres undefined),x,x,-26%,-20%,x,x
CN(C)C(=O)Oc1ccc(-c2cn3cc(Cl)ccc3n2)cc1,18%,-11%,-2%,-10%,-17%,13µM*
O=C(CSC1=NS(=O)(=O)c2cc(F)ccc2N1)Nc1ccccc1,0%,0%,-13%,-1%,6%,x
Cc1ccc(S(=O)(=O)N2CCN(C(=O)CCc3nc4ccccc4c(=O)[nH]3)CC2)c(C)c1,10%,-2%,-9%,u,8%,x
c1ccc(SSc2ccccn2)nc1,33%,u,i,1%,45µM*,x
Cc1nc(NC(=O)c2ccc(Br)o2)sc1C,4%,-7%,-2%,-2%,-29%,16µM*
c1ccc2c(c1)nnn1c3ccccc3nc21,x,x,x,x,x,10µM*
O=C(Nc1nc(-c2ccc(Cl)cc2Cl)cs1)C1CCCO1 (centres undefined),1%,-1%,-25%,-12%,16µM*,0%
CCS(=O)(=O)c1ncc(Cl)c(C(=O)Nc2ccc(S(=O)(=O)N3CCC(C)CC3)cc2)n1,-14%,-9%,u,18µM*,2%,3%
COc1cc2c(cc1OC)[C@@H]1O[C@](CCCCN3C(=O)c4ccccc4C3=O)(C2)Oc2cc(C)n(-c3ccccc3)c(=O)c21,x,x,x,x,x,-1%[11.5 µM]
COc1cc(SC)ccc1C(=O)NNC(=O)c1cc(C)oc1C,62%,u,-2%,-16%,13µM*,x
Cc1ccc2c(c1)C(N1CCCC1=O)CC(c1ccco1)N2 (centres undefined),-7%,u,-25%,-22%,u,11µM*
COc1ccc(-n2c(CNC(=O)c3cccc(OC)c3OC)nnc2SC)cc1,x,x,-11%,6%,x,x
NC(=O)/C=C/C(=O)Nc1ccc(Cl)cc1,5%,1%,-1%,-1%,11µM*,9%
O=C1C2C3C=CC(CNS(=O)(=O)c4ccccc4[N+](=O)[O-])(O3)C2C(=O)N1c1ccccc1 (centres undefined),20%,-20%,-13%,2%,5µM*,4%
